Source: PubChem (National Center for Advancing Translational Sciences (NCATS))
S-ASM inh: blocks human secretory acid sphingomyelinase; P17405; placental ASM, HMU-PC fluorogenic substrate, 60 min; Potency, µM (series often up to 57.5 µM), for the others: at the top dose activity change, negative = inhibition, most hits filed as inhibitors; actives 0.006% (n = 340,000); AID 504937
Target sequence (P17405 47-631 limits assumed): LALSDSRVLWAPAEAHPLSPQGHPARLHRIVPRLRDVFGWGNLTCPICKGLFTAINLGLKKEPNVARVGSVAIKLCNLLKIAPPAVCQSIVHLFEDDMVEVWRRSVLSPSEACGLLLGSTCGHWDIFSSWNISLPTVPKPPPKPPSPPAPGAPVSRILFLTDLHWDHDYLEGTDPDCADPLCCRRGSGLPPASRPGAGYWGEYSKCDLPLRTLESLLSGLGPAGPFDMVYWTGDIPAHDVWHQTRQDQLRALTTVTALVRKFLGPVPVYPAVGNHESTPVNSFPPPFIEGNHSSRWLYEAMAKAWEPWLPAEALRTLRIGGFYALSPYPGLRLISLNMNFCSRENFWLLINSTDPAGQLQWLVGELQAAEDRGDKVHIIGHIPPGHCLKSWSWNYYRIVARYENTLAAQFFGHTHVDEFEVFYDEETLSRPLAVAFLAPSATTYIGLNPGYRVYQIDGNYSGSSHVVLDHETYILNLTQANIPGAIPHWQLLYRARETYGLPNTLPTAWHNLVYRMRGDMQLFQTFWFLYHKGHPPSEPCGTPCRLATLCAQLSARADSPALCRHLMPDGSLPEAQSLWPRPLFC
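qHTS format. ASM enzyme prepared from human placenta hydrolyses the fluorogenic substrate HMU-PC0 (9 uM final) over 60 min at 37 °C after a 10 min compound preincubation.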
TSG101-PTAP inh: blocks PTAP/TSG101 interaction to inhibit HIV-1 budding. Q99816. Fluorescence polarization, FITC-PTAP peptide / Tsg101 binding. Potency, µM (titrated, usually from 115 µM), inactives show top-dose activity change, negative = inhibition, actives largely listed as inhibitors. 340,000 tested, under 10 active; active means well fitted inhibition curve with a large enough effect in the main read-out, with a control signal flat, not every such curve was filed as active; inconclusive means small, poorly fitted or top-dose-only effect, or effect the other way, or a change in a side signal; inactive means no such curve, though single readings can be large or run the other way; further: % of control where 0% means no effect
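FP read-out: FITC-PTAP peptide, 50 nM final, binding Tsg101 binding domain, 10 uM final; 20 min, r.t.; 10 mM HEPES pH 7.5, 0.15 M NaCl, 0.01% Tween 20, 3 mM EDTA, 0.1 mM TCEP.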
GALK inh: galactokinase (human) inhibition; Potency, µM (top dose mostly 57.5 µM), without a hit: top-dose activity change, negative = inhibition, most hits filed as inhibitors; actives 0.007% (n = 270,000); P51570; Purified GALK, Kinase-Glo residual ATP luminescence; further: on the % scale 0 is the no-effect control and ±100 the full control effect
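5 nM enzyme, 35 uM ATP, 100 uM galactose, 20 mM HEPES pH8.0, 5 mM MgCl2; 1 h RT; residual ATP by Kinase-Glo Plus luminescence, qHTS format.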
A-T KAP1 phos: candidate therapy for ataxia-telangiectasia; F2112 A-T fibroblasts, KAP-1 phosphorylation AlphaLISA; neocarzinostatin DNA damage 30 min before lysis; actives 0.19% (n = 320,000); Potency, µM (series often up to 57.5 µM), inactives show top-dose activation, most hits filed as activators; AID 485349; further: % of control where 0% means no effect; nearly all actives have a fitted effect of over 45% in size
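hTERT-immortalized A-T patient fibroblasts (F2112), 500 cells/well in OPTI-MEM, 1% FBS, got compounds for 60 min, then NCS for 30 min at 37C. Lysates were then assayed for phospho-KAP-1 by AlphaLISA (anti-pKAP1 donor, anti-KAP1 acceptor beads), 6 hr at 25C.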
Mito fusion act: inhibitors of mitochondrial division or activators of mitochondrial fusion; actives 0.23% (n = 320,000); Potency, µM (series often up to 46.1 µM), inactives show top-dose growth rescue (activation), hits mostly activators; AID 485298; S. cerevisiae fusion-defective mutant growth rescue, CellTiterGlo 48 h; further: % of control where 0% means no effect; nearly all actives have a fitted effect of over 45% in size
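S. cerevisiae fusion-defective temperature-sensitive mutants (e.g. fzo1-1, mgm1-5) grown 48 h at 37C in YPEG (ethanol/glycerol non-fermentable) medium with 23 nl compound per well; growth rescue read as CellTiterGlo luminescence.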
a7 integrin act: activates integrin-mediated alleviation for muscular dystrophy. actives 0.064% (n = 350,000). Potency, µM (series often up to 38.3 µM), for the others: top-dose activation, actives largely listed as activators. alpha7betagal myoblasts, beta-gal FDG fluorescence, 48 h. AID 624291;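 further: 100% = response of the positive control SU9516; nearly all actives have a fitted effect of over 60% in size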
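alpha7betagal+/- myoblasts (passage 13, 250/well) treated 48 h at 37C with compounds at 1:260 dilution of DMSO stock. Lysed, then beta-galactosidase activity read as FDG fluorescence (ex 480/em 540) after 30 min, with pre-read for autofluorescence.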
Starred values were filed as active, the others as inactive; ? = inconclusive; / = no result shown; ! = not confirmed by another sample; [ ] = remark or other dose. A selection: hits, their analogues and other compounds. The true share with any hit is near 0.46%. Unless noted, the call rests on the fitted dose curve; in most records, active means well fitted curve in the direction sought with a large enough effect; inconclusive means small, poorly fitted or top-dose-only effect, or another doubt; inactive means no such curve, though single readings can be large; an effect the other way counts as inactive or inconclusive. Potency means the concentration at half of the fitted maximal effect.

SMILES	S-ASM inh	TSG101-PTAP inh	GALK inh	A-T KAP1 phos	Mito fusion act	a7 integrin act
O=[N+]([O-])c1cccc(-c2nc(NCc3ccccc3)c3ccccc3n2)c1	9%	-4%	/	5%	3.2µM*	-20%
Cc1ccc(/C(=N\O)c2oc3c(C)c4oc(=O)cc(C)c4cc3c2C)cc1	-17%	-6%	1%	-4%	7.1µM*	-70%
Cc1ccc(C)c(NC(=O)CN(C)C(=O)c2ccc(-c3ccc(Cl)cc3)o2)c1	-1%	0%	/	-5%	0%	-32%
CC(=O)c1ccc(NC(=O)CN2CCN(c3ncccn3)CC2)cc1	4%	-4%	1%	-4%	-7%	-17%
COCCCNc1nc2ccccc2nc1NS(=O)(=O)c1ccc(Cl)cc1	-2%	-7%	1%	-3%	14µM*	3%
COc1cc(C(=O)Nc2cc3c(cc2N2CCCCC2)n(C)c(=O)n3C)cc(OC)c1OC	-4%	0%	-1%	18%	13µM*	12%
Cc1ccc(C(=O)N2CCC3(CC2)Oc2ccc(F)cc2C(=O)C32CC(c3cccnc3)=NO2)s1 (stereo not drawn)	-2%	0%	6%	40µM*	1%	-16%
COc1c(N2CCN(C(=S)NC3CC4CCC3C4)C(C)C2)c(F)cc2c(=O)c(C(=O)O)cn(C3CC3)c12 (stereo not drawn)	3%	-3%	-1%	28µM*	-5%	-28%
Cc1cc(Br)ccc1NC(=O)c1ccccc1-c1ccccc1	-6%	3%	1%	6%	14µM*	22%
S=c1[nH]nc(Cn2cnc3ccccc32)n1-c1ccccc1	0%	-2%	10%	2%	-2%	8.9µM*
CCCn1c2c(c(=N)c3c1CCC3)CCC2	-3%	0%	0%	2.5µM*	-4%	-5%
O=C(Oc1ccc2c(=O)c(Cl)coc2c1)c1cccnc1	13%	-7%	0%	-6%	1%	-11%
CCOC(=O)N1CCC(NS(=O)(=O)c2cc(C(=O)OC)n(C)c2)CC1	0%	1%	/	2%	-1%	13%
O=C(/C=C/c1cccc(Cl)c1)Nn1c(-c2cccs2)nc2ccccc2c1=O	-17%	-1%	-1%	-6%	16µM*	11%
S=c1[nH]nc(C2CCCCC2)n1/N=C/c1ccc(Br)cc1	-5%	-4%	-6%	13µM*	-17%	11%
CCn1c(C)c(C(=O)O)c2cc(OC)c3ccccc3c21	2%	2%	4%	10µM*	-12%	13%
O=C1c2ccccc2S(=O)(=O)N1CCS(=O)(=O)c1ccc(F)cc1	-2%	-5%	0%	68%	6%	8%
Cc1ccc(Cl)cc1NC(=O)COC(=O)CC1CCCCC1	-6%	-2%	/	-3%	17%	5%
COC(=O)C1=C(C)N(Cc2ccccc2)C(=S)N[C@H]1CCc1ccccc1	/	/	/	6%	-5%	/
Cc1cc(C)c2c(ccc3ccccc32)n1	-1%	-1%	/	/	/	16%
Clc1ccc(-c2nnc(-c3ccco3)nc2N2CCCCC2)cc1	-5%	0%	-1%	0%	11µM*	1%
O=C(Nc1scc(-c2ccc(Br)cc2)c1C(=O)O)c1ccccc1F	-3%	-2%	/	/	/	14%
COc1ccc(-c2csc(-n3ncc(C(=O)O)c3C(F)(F)F)n2)cc1	0%	-1%	6%	40µM*	28%	-11%
COc1ccc(CNC(=O)COC(=O)c2cc(-c3ccco3)nc3ccccc23)cc1	/	/	1%	0%	2%	/
CC1CC(C)CN(C(=O)c2cccc(S(=O)(=O)Nc3cc(C(F)(F)F)ccc3Cl)c2)C1 (stereo not drawn)	-2%	-9%	-1%	-4%	16µM*	36%
SMILES	S-ASM inh	TSG101-PTAP inh	GALK inh	A-T KAP1 phos	Mito fusion act	a7 integrin act
CC(C(=O)N1c2ccccc2CCc2ccccc21)n1nnc(-c2ccc(N(C)C)cc2)n1 (stereo not drawn)	-3%	-2%	3%	/	21%	-1%
Cc1ccc(NC(=O)Cc2nnc(SCC(=O)NC3CCCC3)n2C)cc1C	0%	-2%	-2%	-5%	2%	16%
O=C(O)c1cccnc1Nc1cccc(C(F)(F)F)c1	5%	-4%	2%	3%	18µM*!	/
CCCN(CCC)CCCNC(=O)c1cn(C)c2ccc(S(=O)(=O)N(C)C3CCCCC3)cc2c1=O	-2%	-6%	0%	3%	3%	-4%
COc1ccc(CCNC2=NCCS2)cc1OC	2%	-1%	3%	1.3µM*	-2%	-29%
C/C=C(/C)C(=O)Nc1cccc(C2=NOC3(C2)C[C@H](C(N)=O)N(C(=O)c2ccc(Cl)cc2)C3)c1 (stereo partly drawn)	0%	-2%	4%	0%	14µM*	-16%
CS(=O)(=O)c1ccc(Cl)c(NC(=O)CSc2nncn2-c2ccccc2)c1	6%	-1%	-2%	9%	4%	13µM*
CC(C)(C)OC(=O)N1CCN(c2ccc([N+](=O)[O-])cc2)CC1	2%	-3%	7%	0%	0%	?
O=C(Nc1ccc(C2CC2(Cl)Cl)cc1)c1ccccc1Br (stereo not drawn)	-8%	1%	0%	7%	14µM*	4%
COc1ccccc1CNS(=O)(=O)c1ccc(Cl)s1	7%	-4%	0%	-6%	-6%	6.3µM*
CCCN(CCC)C(=O)c1c[nH]c2ccc(S(=O)(=O)N(C)c3ccc(Cl)cc3)cc2c1=O	/	/	/	/	-5%	/
CC1CCC2(CC1)NC(=O)N(CC(=O)N1CCN(S(=O)(=O)c3ccc4c(c3)CCC4)CC1)C2=O (stereo not drawn)	4%	-3%	/	-5%	-7%	0%
O=C(OCc1ccc(Br)cc1F)c1cc2ccccc2oc1=O	-4%	0%	14%	-2%	-7%	0%
C=CCc1c(C)nc(-c2ccccc2)nc1N/N=C/c1ccccc1	-5%	-2%	0%	3%	-1%	11µM*
COc1ccc(/C=N/Nc2nc(=O)[nH]nc2C)cc1OC	4%	-27%	-1%	7.1µM*	-2%	-6%
CCNC(=O)COC(=O)c1cc(-c2ccco2)nc2ccccc12	289%	-8%	/	3%	3%	5.6µM*
Cc1ccc(CNC(=O)C2CCCN2C(=O)Nc2ccc(F)cc2)cc1 (stereo not drawn)	-2%	-4%	7%	2%	-2%	-36%
Cc1ccc(-c2cc(C(=O)N3CCCC3)c3ccccc3n2)s1	473%	-5%	-2%	20µM*	-4%	-26%
